Results from article PMC7862700, “An all-to-all approach to the identification of sequence-specific readers for epigenetic DNA modifications on cytosine”.

Experiments:
Assay in all cases: DAPPL (digital affinity profiling via proximity ligation, sequencing); 10 mM Tris-HCl pH 7.5, 50 mM NaCl, 1 mM DTT, 4% glycerol, room temperature, 30 min; GST-TFs on glutathione beads, 16-mer random dsDNA library, 0.1% formaldehyde crosslink after washing; high values mean tight binding
FEV = biological target: T1, FEV (Homo sapiens, UniProt Q99581 1-238); conditions: protein: recombinant; tags: N-terminal GST; dsDNA, one strand shown
T1 sequence: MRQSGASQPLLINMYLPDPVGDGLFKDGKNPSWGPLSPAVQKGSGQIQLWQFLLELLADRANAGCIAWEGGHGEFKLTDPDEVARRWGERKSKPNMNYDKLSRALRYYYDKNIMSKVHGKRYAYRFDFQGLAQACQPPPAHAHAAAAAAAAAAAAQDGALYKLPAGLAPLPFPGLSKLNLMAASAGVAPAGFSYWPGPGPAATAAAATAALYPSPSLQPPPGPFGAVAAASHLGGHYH
In short: (§1)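 Human transcription factors fused to GST were expressed in yeast, captured on glutathione beads, given DNA barcodes and pooled with a GST-only negative control. Pools were incubated with 200 nmole of a 16-mer random double-stranded DNA library in Tris/NaCl/DTT/glycerol buffer at room temperature for 30 min. They were then washed, crosslinked with 0.1% formaldehyde, proximity-ligated (BsaI/T4 ligase, 1 h, 37 °C), PCR-amplified and sequenced on an Illumina NextSeq500. Binding signal is each 6-mer's read frequency for a factor divided by its frequency for the GST control.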

ETV5 = ETV5 (Homo sapiens, UniProt P41161 1-510); conditions: protein: recombinant; tags: N-terminal GST; dsDNA, one strand shown
In short: as §1

HSF1 = HSF1 (Homo sapiens, UniProt Q00613 1-529); conditions: protein: recombinant; tags: N-terminal GST; chain copies: 3; dsDNA, one strand shown
In short: as §1

SPIC = biological target: T2, SPIC (Homo sapiens, UniProt Q8N5J4 1-248); conditions: protein: recombinant; tags: N-terminal GST; dsDNA, one strand shown
T2 sequence: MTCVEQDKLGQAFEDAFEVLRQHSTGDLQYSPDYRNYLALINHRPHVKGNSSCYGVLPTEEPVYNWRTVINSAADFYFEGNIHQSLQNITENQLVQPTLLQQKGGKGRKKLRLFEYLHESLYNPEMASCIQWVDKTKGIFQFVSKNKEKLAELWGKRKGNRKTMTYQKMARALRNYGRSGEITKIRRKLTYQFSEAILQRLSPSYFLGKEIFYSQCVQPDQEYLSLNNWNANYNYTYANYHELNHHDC
In short: as §1

ELF4 = ELF4 (Homo sapiens, UniProt Q99607 1-663); conditions: protein: recombinant; tags: N-terminal GST; dsDNA, one strand shown
In short: as §1

ELK4 = biological target: T3, ELK4 (Homo sapiens, UniProt P28324-2 1-405); conditions: protein: recombinant; tags: N-terminal GST; dsDNA, one strand shown
T3 sequence: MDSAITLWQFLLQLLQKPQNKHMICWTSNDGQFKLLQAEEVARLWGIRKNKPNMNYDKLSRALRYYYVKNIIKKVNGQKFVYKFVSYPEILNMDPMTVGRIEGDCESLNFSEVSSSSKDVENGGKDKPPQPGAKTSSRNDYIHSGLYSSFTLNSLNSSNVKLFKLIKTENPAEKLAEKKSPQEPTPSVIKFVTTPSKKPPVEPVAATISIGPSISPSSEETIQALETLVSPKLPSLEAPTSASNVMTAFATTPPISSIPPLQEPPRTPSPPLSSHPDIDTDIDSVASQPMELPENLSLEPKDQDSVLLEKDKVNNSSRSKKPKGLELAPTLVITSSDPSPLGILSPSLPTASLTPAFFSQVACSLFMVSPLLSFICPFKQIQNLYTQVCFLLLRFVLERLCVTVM
In short: as §1

ETV2 = biological target: T4, ETV2 (Homo sapiens, UniProt O00321 1-342); conditions: protein: recombinant; tags: N-terminal GST; dsDNA, one strand shown
T4 sequence: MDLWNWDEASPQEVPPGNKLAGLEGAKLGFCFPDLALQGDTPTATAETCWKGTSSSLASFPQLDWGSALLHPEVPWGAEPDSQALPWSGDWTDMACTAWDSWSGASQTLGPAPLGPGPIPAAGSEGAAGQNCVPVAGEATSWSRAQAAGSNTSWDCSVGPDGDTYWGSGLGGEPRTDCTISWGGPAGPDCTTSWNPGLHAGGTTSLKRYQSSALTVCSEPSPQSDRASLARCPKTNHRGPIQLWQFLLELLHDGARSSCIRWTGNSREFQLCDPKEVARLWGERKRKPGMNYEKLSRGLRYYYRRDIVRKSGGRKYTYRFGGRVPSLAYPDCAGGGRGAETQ
In short: as §1

ELF3 = biological target: T5, ELF3 (Homo sapiens, UniProt P78545 1-371); conditions: protein: recombinant; tags: N-terminal GST; dsDNA, one strand shown
T5 sequence: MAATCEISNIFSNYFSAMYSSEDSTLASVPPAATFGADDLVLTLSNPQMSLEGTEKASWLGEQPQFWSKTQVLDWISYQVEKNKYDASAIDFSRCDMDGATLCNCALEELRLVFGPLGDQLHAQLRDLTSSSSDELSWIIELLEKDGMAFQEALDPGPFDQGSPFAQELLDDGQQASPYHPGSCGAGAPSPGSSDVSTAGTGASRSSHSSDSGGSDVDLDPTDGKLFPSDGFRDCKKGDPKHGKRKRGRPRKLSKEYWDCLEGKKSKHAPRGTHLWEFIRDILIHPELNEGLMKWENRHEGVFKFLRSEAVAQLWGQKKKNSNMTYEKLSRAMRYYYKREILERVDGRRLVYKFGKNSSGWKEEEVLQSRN
In short: as §1

CRX = CRX (Homo sapiens, UniProt O43186 1-299); conditions: protein: recombinant; tags: N-terminal GST; dsDNA, one strand shown
In short: as §1

ETV1 = ETV1 (Homo sapiens, UniProt P50549 1-477); conditions: protein: recombinant; tags: N-terminal GST; dsDNA, one strand shown
In short: as §1

ERF = biological target: T6, ERF (Homo sapiens, UniProt P50548 1-548); conditions: protein: recombinant; tags: N-terminal GST; dsDNA, one strand shown
T6 sequence: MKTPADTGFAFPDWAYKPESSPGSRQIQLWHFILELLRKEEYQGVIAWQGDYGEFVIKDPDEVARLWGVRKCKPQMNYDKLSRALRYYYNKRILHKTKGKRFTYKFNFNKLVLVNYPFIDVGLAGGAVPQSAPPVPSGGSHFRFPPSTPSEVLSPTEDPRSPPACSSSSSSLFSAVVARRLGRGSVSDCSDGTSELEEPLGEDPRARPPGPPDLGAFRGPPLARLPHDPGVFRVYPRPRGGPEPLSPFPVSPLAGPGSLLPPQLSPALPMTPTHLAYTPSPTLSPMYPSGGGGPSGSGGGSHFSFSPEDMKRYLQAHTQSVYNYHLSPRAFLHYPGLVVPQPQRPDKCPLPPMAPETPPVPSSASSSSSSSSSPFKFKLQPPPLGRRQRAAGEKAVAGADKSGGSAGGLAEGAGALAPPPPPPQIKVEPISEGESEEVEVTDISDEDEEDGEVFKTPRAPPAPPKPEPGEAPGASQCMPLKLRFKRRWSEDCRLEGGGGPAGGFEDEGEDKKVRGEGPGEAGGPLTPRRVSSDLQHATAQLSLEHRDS
In short: as §1

ETV3L = biological target: T7, ETV3L (Homo sapiens, UniProt Q6ZN32 1-361); conditions: protein: recombinant; tags: N-terminal GST; dsDNA, one strand shown
T7 sequence: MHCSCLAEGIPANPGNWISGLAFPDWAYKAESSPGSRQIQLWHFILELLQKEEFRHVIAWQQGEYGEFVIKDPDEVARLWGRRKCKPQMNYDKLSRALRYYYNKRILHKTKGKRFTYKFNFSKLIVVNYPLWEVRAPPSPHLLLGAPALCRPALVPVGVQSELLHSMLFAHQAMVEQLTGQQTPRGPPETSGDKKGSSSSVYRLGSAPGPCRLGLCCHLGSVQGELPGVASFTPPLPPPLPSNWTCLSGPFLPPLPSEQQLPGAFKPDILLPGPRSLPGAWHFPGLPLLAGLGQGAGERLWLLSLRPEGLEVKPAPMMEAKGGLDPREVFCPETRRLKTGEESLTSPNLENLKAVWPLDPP
In short: as §1

ETS2 = biological target: T8, ETS2 (Homo sapiens, UniProt P15036 1-469); conditions: protein: recombinant; tags: N-terminal GST; dsDNA, one strand shown
T8 sequence: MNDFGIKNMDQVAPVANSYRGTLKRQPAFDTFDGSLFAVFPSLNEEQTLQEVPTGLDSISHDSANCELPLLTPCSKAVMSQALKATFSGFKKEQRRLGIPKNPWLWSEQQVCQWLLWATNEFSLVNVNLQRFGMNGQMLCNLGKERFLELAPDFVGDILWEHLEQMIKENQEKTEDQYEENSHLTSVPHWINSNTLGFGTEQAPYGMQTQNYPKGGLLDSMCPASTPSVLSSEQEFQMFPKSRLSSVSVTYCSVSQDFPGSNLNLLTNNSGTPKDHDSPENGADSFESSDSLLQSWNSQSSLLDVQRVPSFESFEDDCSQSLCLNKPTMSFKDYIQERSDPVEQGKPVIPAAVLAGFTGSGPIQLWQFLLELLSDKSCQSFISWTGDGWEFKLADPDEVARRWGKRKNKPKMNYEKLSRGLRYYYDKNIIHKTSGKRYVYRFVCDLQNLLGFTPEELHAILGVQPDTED
In short: as §1

SPDEF = biological target: T9, SPDEF (Homo sapiens, UniProt O95238 1-335); conditions: protein: recombinant; tags: N-terminal GST; dsDNA, one strand shown
T9 sequence: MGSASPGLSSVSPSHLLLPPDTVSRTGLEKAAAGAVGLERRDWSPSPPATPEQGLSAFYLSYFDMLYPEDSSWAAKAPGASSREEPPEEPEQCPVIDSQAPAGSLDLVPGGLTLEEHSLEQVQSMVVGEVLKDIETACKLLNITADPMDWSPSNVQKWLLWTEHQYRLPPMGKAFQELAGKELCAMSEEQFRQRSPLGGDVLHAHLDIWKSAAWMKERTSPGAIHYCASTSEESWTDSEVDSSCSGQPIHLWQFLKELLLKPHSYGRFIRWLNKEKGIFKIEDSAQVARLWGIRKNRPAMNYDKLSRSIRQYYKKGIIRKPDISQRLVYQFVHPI
In short: as §1

ETV7 = biological target: T10, ETV7 (Homo sapiens, UniProt Q9Y603 1-341); conditions: protein: recombinant; tags: N-terminal GST; dsDNA, one strand shown
T10 sequence: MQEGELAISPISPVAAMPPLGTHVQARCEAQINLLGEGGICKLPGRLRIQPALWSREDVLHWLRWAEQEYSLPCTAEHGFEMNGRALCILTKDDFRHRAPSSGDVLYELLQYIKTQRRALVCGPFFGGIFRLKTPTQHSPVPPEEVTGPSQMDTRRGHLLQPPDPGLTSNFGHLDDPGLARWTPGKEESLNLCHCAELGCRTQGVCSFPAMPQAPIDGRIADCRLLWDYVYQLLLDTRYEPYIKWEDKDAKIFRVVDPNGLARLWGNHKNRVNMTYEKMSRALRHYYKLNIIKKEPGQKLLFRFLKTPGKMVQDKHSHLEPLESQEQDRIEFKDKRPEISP
In short: as §1

ELF5 = biological target: T11, ELF5 (Homo sapiens, UniProt Q9UKW6-2 1-255); conditions: protein: recombinant; tags: N-terminal GST; dsDNA, one strand shown
T11 sequence: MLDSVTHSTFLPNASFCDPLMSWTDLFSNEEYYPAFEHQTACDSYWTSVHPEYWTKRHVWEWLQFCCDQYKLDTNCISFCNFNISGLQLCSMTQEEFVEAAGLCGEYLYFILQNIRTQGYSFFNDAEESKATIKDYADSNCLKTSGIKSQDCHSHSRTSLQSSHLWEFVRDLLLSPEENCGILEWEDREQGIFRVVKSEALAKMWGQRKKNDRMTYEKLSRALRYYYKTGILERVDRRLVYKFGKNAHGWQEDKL
In short: as §1

ETV3 = biological target: T12, ETV3 (Homo sapiens, UniProt P41162-2 1-143); conditions: protein: recombinant; tags: N-terminal GST; dsDNA, one strand shown
T12 sequence: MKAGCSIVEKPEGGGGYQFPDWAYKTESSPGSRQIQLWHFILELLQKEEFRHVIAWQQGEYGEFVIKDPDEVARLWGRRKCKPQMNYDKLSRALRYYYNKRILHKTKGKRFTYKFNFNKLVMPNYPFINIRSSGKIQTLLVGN
In short: as §1

ETV6 = ETV6 (Homo sapiens, UniProt P41212 1-452); conditions: protein: recombinant; tags: N-terminal GST; dsDNA, one strand shown
In short: as §1

Chain of CRX (O43186 whole entry): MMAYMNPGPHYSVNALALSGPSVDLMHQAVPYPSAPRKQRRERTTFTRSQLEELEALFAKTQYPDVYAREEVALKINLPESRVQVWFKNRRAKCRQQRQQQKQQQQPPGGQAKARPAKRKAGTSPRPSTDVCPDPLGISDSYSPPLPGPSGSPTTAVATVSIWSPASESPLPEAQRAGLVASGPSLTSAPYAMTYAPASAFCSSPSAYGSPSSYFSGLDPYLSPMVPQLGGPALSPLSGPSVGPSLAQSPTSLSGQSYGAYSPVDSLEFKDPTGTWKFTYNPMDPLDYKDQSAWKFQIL
Chain of ELF4 (Q99607 whole entry): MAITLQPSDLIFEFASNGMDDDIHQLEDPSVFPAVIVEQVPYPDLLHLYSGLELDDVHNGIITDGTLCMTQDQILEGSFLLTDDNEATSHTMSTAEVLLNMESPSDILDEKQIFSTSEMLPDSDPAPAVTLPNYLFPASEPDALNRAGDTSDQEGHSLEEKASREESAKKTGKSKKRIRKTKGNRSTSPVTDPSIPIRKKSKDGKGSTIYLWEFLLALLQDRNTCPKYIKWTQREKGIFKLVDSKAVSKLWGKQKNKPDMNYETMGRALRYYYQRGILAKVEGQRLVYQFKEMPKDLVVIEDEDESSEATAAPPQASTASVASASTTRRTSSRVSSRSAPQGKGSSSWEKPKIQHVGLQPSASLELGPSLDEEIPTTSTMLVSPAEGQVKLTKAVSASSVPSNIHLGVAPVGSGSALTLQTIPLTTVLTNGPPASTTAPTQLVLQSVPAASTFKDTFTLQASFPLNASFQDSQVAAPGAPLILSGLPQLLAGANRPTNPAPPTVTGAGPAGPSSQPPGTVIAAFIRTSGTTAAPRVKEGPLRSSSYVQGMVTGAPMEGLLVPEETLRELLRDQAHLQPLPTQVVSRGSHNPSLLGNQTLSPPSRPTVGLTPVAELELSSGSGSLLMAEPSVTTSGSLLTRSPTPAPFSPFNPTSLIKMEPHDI
Chain of HSF1 (Q00613 whole entry): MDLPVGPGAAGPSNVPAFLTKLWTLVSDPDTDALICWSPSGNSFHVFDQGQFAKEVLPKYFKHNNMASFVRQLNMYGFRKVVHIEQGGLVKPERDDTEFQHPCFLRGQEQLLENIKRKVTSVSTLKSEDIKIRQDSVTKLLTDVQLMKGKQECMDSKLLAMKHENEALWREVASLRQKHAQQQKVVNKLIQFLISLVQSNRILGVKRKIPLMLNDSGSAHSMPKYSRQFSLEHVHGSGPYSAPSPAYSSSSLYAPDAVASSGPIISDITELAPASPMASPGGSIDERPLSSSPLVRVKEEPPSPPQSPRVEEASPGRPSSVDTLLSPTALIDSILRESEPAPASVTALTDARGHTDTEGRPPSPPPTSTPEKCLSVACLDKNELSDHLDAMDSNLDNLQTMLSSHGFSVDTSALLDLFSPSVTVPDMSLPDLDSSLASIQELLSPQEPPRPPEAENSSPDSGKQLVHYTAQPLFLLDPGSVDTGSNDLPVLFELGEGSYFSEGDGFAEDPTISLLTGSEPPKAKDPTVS
Chain of ETV6 (P41212 whole entry): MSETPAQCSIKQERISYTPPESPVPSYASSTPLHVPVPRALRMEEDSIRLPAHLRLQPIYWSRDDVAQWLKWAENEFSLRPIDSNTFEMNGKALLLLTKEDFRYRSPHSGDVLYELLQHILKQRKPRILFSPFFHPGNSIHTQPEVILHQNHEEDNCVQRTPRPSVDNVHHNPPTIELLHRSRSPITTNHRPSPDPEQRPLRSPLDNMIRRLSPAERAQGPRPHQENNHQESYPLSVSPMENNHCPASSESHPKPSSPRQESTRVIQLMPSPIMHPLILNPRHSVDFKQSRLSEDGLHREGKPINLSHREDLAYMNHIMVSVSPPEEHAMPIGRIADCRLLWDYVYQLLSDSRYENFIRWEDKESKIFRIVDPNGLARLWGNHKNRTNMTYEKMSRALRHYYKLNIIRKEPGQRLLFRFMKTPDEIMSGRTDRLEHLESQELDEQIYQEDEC
Chain of ETV1 (P50549 whole entry): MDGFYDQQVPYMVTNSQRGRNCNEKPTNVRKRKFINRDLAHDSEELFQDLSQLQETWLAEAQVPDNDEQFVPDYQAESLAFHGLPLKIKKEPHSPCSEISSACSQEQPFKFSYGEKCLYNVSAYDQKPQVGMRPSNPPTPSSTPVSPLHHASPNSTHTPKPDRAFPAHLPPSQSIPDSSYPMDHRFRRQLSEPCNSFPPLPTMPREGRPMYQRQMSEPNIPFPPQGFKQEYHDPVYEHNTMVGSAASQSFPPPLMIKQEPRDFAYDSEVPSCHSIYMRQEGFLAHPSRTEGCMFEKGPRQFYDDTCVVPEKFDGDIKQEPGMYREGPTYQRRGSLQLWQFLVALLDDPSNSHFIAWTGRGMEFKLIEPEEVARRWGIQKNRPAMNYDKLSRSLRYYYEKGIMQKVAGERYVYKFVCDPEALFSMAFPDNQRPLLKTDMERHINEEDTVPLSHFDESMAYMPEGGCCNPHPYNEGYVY
Chain of ETV5 (P41161 whole entry): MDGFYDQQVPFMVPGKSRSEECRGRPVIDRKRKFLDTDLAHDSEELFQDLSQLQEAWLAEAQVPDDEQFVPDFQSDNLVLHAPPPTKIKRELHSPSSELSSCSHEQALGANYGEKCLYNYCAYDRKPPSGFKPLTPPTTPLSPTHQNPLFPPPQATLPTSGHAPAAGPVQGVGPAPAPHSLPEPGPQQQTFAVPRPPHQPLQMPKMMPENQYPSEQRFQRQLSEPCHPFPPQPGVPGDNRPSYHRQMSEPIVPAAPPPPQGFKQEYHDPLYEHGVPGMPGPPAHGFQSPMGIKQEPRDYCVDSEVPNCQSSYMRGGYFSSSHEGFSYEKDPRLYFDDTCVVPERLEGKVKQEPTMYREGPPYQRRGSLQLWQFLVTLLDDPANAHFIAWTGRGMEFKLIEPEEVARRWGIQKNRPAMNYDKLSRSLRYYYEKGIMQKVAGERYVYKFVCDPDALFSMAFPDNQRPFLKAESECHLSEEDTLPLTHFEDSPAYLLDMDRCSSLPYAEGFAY

In the case of CACTTT, the binding signal (FEV) is reported as 1.18 fold enrichment (6-mer frequency, TF over GST control), the binding signal (ETV5) is reported as 1.38 fold enrichment (6-mer frequency, TF over GST control) and the binding signal (HSF1) is reported as 1.17 fold enrichment (6-mer frequency, TF over GST control). For the same sequence, the binding signal (SPIC) was 1.29 fold enrichment (6-mer frequency, TF over GST control), the binding signal (ELF4) was 1.3 fold enrichment (6-mer frequency, TF over GST control) and the binding signal (ELK4) was 1.34 fold enrichment (6-mer frequency, TF over GST control). The binding signal (ETV2) was 1.35 fold enrichment (6-mer frequency, TF over GST control), the binding signal (ELF3) was 1.28 fold enrichment (6-mer frequency, TF over GST control) and the binding signal (CRX) was 1.14 fold enrichment (6-mer frequency, TF over GST control). For the same sequence, the binding signal (ETV1) was 1.3 fold enrichment (6-mer frequency, TF over GST control), the binding signal (ERF) was 1.3 fold enrichment (6-mer frequency, TF over GST control) and the binding signal (ETV3L) was 1.24 fold enrichment (6-mer frequency, TF over GST control). For the same sequence, the binding signal (ETS2) was 1.32 fold enrichment (6-mer frequency, TF over GST control), the binding signal (SPDEF) was 1.16 fold enrichment (6-mer frequency, TF over GST control) and the binding signal (ETV7) was 1.26 fold enrichment (6-mer frequency, TF over GST control). The binding signal (ELF5) was 1.23 fold enrichment (6-mer frequency, TF over GST control), the binding signal (ETV3) was 1.32 fold enrichment (6-mer frequency, TF over GST control) and the binding signal (ETV6) was 1.26 fold enrichment (6-mer frequency, TF over GST control).
